ssDAF12 agonist: activates DAF-12 receptor from parasite S. stercoralis | HEK293 ssDAF-12/GRIP1 lit1-tk-luc reporter, luminescence; % of 3 µM dafachronic acid response | activation, % at 6.8 µM | actives 1% (n = 370,000) | AID 652126;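 active = activation above the mean over all tested compounds plus 3 SD, cut at about 0.9% in these data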;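 note: 0% = DMSO-only wells and 100% = 3 µM delta7-dafachronic acid wells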
hgDAF12 agonist: activates the H. glycines DAF-12 receptor ligand-binding domain. HEK293 GAL4-hgDAF12 UAS-luciferase reporter, agonist luminescence; normalized to butyrate control. activation, % at 6.8 µM. actives 1.8% (n = 370,000). AID 687014;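 active = activation above a cutoff set at the mean of all screened compounds plus 3 SD, cut at about 10% in these data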;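 note: 0% = DMSO wells and 100% = sodium butyrate wells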
DAX1 inh: blocks DAX1 repression of SF-1 activated StAR promoter; HEK293T StAR-luciferase reporter, SF-1/DAX-1 repression relief; inhibition, % at 6.8 µM; actives 1.1% (n = 370,000);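 active = inhibition above the mean over all tested compounds plus 3 SD, cut at about 3.6% in these data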;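 note: 0% = DAX-1 cells with DMSO and 100% = cells lacking DAX-1 with DMSO; higher inhibition means more luminescence from relief of DAX-1 repression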
hcDAF12 agonist: H. contortus DAF-12 activation, primary screen; actives 1.4% (n = 370,000); HEK293 hcDAF-12 lit1-tk-luc reporter, luminescence; 0% DMSO, 100% Δ7-dafachronic acid; activation, % at 6.8 µM; AID 652067;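 active = activation above the mean of all tested compounds plus 3 SD, cut at about 5.5% in these data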;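 note: 100% = response to 3 µM Δ7-dafachronic acid high control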
SMARCA2 activ: SMARCA2 function activation, primary screen | actives 1% (n = 370,000) | MG213 cells, MMTV-luciferase reporter, dexamethasone, overnight | activation, % at 9.1 µM; in the data active = activation above about 7.8%;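 note: 0% = vehicle wells and 100% = reference activator wells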
hgDAF12 ag: hgDAF-12 agonism, confirmation assay; shares compounds with hgDAF12 agonist; HEK293 GAL4-hgDAF12 luciferase reporter, agonist mode; percent of butyrate response; activation, % at 6.8 µM; actives 80% (n = 3,300); AID 743050;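 active = mean activation over triplicate wells above the hit cutoff derived from the earlier primary screen, cut at about 11% in these data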;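 note: 0% = DMSO low control and 100% = 2 mM sodium butyrate high control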
LXRb DAF12 ctr: LXR-beta agonism as DAF-12 counter-screen | shares compounds with hgDAF12 agonist | HEK293 Gal4-LXR luciferase reporter, 24 h | activation, % at 6.8 µM | 3,300 tested, under 10 active | AID 743051;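 active = mean activation of the triplicate above a set limit carried over from the primary screen, none filed active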
Target sequence (P55055 whole entry, looked up, the tested form may be a part): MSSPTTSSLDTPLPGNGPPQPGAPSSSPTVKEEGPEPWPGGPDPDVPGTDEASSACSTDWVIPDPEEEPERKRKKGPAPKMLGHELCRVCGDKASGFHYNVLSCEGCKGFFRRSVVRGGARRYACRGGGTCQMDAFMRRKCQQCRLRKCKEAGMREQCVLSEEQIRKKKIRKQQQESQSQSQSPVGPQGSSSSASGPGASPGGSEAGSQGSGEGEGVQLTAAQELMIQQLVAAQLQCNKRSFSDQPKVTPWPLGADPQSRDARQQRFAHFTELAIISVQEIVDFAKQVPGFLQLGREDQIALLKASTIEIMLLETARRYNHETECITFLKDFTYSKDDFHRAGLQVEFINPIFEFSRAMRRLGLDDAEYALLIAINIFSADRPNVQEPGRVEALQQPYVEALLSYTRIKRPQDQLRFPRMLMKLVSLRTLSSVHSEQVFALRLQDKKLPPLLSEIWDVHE
Active calls of the source: *. The list is not random: actives were taken first. Their share in the collection is about 4.2%.

Screening CCOC(=O)N1CCN(C(=O)C[C@H]2C[C@@]3(C(=O)OC)C(=C[C@H](C(C)C)O[C@@H]3C3CC3)N(Cc3ccco3)C2=O)CC1 returned ssDAF12 agonist -1, hgDAF12 agonist -2, DAX1 inh -1, hcDAF12 agonist -2 and SMARCA2 activ -3.
Screening CN(C)c1ccc(-c2csc(C(O)c3ccc(F)cc3)n2)cc1 (stereo unspecified) returned ssDAF12 agonist 0, hgDAF12 agonist 9, DAX1 inh 3, hcDAF12 agonist 4 and SMARCA2 activ 4.
O=C(NCCc1c[nH]c2ccccc12)OCc1cn(Cc2ccccc2C(F)(F)F)nn1 was read as ssDAF12 agonist 0, hgDAF12 agonist -3, DAX1 inh 0, hcDAF12 agonist -2 and SMARCA2 activ -1.
`COc1ccc(CN2C(=O)[C@@](O)(c3cccn3C)c3cc(F)ccc32)cc1` gave ssDAF12 agonist -1, hgDAF12 agonist -2, DAX1 inh -1, hcDAF12 agonist -1 and SMARCA2 activ 1.
`CCOc1ccc(-c2noc(-c3csc([C@@H]4C[C@H](O)[C@@H](CO)O4)n3)n2)cc1` gave ssDAF12 agonist -2, hgDAF12 agonist 2, DAX1 inh -1, hcDAF12 agonist 1 and SMARCA2 activ 0.
For COc1cccc(/C=N/NC(=S)Nc2cccc(C(=O)O)c2)c1O the results were ssDAF12 agonist -1, hgDAF12 agonist 17*, DAX1 inh 2, hcDAF12 agonist -1, SMARCA2 activ 2, hgDAF12 ag 4 and LXRb DAF12 ctr 0.
Screening Cc1cnc(NC(=O)C2CCCO2)s1 (stereo unspecified) returned ssDAF12 agonist -1, hgDAF12 agonist 15*, DAX1 inh 0, hcDAF12 agonist 0, SMARCA2 activ 4, hgDAF12 ag 4 and LXRb DAF12 ctr 0.
`COc1cccc(C(=O)Nc2cc3c(cc2Cl)OCCCO3)c1` gave ssDAF12 agonist 0, hgDAF12 agonist 14*, DAX1 inh 4, hcDAF12 agonist 2, SMARCA2 activ 4, hgDAF12 ag 14* and LXRb DAF12 ctr 0.
Screening COc1ccc(-c2cn3c(C)c(C(=O)NC(C)(C)C)sc3n2)cc1 returned ssDAF12 agonist 1, hgDAF12 agonist 18*, DAX1 inh 3, hcDAF12 agonist 6.0*, SMARCA2 activ 3, hgDAF12 ag 12* and LXRb DAF12 ctr 0.
COC(=O)[C@]12C[C@H](CC(=O)N3CCC(c4ccccc4)CC3)C(=O)N(CCC3=CCCCC3)C1=C[C@H](C(C)C)O[C@@H]2C1CC1 was read as ssDAF12 agonist -1, hgDAF12 agonist 0, DAX1 inh 0, hcDAF12 agonist 0 and SMARCA2 activ -5.
`CCCCCCCCN1C(=O)[C@H](CC(=O)NCc2ccc(OC)c(OC)c2)C[C@@]2(C(=O)OCC)CCC=C12` gave ssDAF12 agonist -1, hgDAF12 agonist 2, DAX1 inh -4, hcDAF12 agonist -2 and SMARCA2 activ 1.
For Oc1oc(-c2ccccc2)nc1/C=N/c1ccccn1 the results were ssDAF12 agonist -1, hgDAF12 agonist 16*, DAX1 inh 3, hcDAF12 agonist 2, SMARCA2 activ 5, hgDAF12 ag 9 and LXRb DAF12 ctr 0.
For CN1CCN(/N=C/c2ccc(-c3ccccc3)cc2)CC1 the results were ssDAF12 agonist 0, hgDAF12 agonist 14*, DAX1 inh 1, hcDAF12 agonist 2, SMARCA2 activ 2, hgDAF12 ag 12* and LXRb DAF12 ctr 1.
For Cc1nc(-c2ccc(O)c(O)c2)cs1 the results were ssDAF12 agonist -1, hgDAF12 agonist 1, DAX1 inh 0, hcDAF12 agonist 0 and SMARCA2 activ -6.
For COC(=O)C1CN(Cc2ccc(OC)cc2)CCS(=O)(=O)N1Cc1ccc(F)cc1 (stereo unspecified) the results were ssDAF12 agonist -2, hgDAF12 agonist -1, DAX1 inh 0, hcDAF12 agonist 0 and SMARCA2 activ -6.
O=C(c1ccc(F)cc1Cl)N(Cc1ccccn1)CC1CCCO1 (stereo unspecified) was read as ssDAF12 agonist -1, hgDAF12 agonist 31*, DAX1 inh 0, hcDAF12 agonist -2, SMARCA2 activ 3, hgDAF12 ag 1 and LXRb DAF12 ctr 0.
For CCOC(=O)CC[C@H]1CC[C@]2(CCCN(C(=O)C(C)(C)C)C2)O1 the results were ssDAF12 agonist 0, hgDAF12 agonist 0, DAX1 inh 0, hcDAF12 agonist 1 and SMARCA2 activ 0.
Cc1cccc(CCNC(=O)Cn2ncc3c2-c2cc(C)ccc2OC3)c1 was read as ssDAF12 agonist -2, hgDAF12 agonist -3, DAX1 inh -2, hcDAF12 agonist -3 and SMARCA2 activ -1.
For Cc1ccc(NC(=O)/C(C#N)=C/c2ccsc2)c(C)c1 the results were ssDAF12 agonist -1, hgDAF12 agonist 5, DAX1 inh 0, hcDAF12 agonist 4 and SMARCA2 activ 4.
For COC[C@H]1CCCN1c1cccc2c1S(=O)(=O)N1CC[C@H](C1)O2 the results were ssDAF12 agonist 0, hgDAF12 agonist 2, DAX1 inh 0, hcDAF12 agonist -1 and SMARCA2 activ -1.
Cc1cc2nc(-c3cccc(Cl)c3)c(Cc3cccc(Cl)c3)n2c(C)c1Br was read as ssDAF12 agonist 0, hgDAF12 agonist 2, DAX1 inh 1, hcDAF12 agonist 3 and SMARCA2 activ 1.
`Cc1ccc(-c2cn(-c3ccccc3)c(=S)[nH]2)cc1C` gave ssDAF12 agonist 0, hgDAF12 agonist 20*, DAX1 inh 1, hcDAF12 agonist 6.2*, SMARCA2 activ 1, hgDAF12 ag 14* and LXRb DAF12 ctr 1.
For O=C(CN1CCN(Cc2ccc(F)cc2)CC1)Nc1nc2ccccc2s1 the results were ssDAF12 agonist 0, hgDAF12 agonist 1, DAX1 inh 0, hcDAF12 agonist 3 and SMARCA2 activ -4.
`Cc1ccc2oc(-c3ccco3)cc(=O)c2c1` gave ssDAF12 agonist 0, hgDAF12 agonist 14*, DAX1 inh 4, hcDAF12 agonist 2, SMARCA2 activ 2, hgDAF12 ag 17* and LXRb DAF12 ctr 1.
Screening C/C(=N\Nc1nncc2ccccc12)c1ccc(OCC(=O)N(C)C)cc1 returned ssDAF12 agonist 0, hgDAF12 agonist 16*, DAX1 inh 2, hcDAF12 agonist 5, SMARCA2 activ 6, hgDAF12 ag 4 and LXRb DAF12 ctr 0.
`COc1cccc(CNC(=O)[C@H]2CCCN2C(=O)[C@H]2CCCN2C(=O)c2ccc(Cl)cc2)c1` gave ssDAF12 agonist 0, hgDAF12 agonist -1, DAX1 inh 0, hcDAF12 agonist -1 and SMARCA2 activ -1.
For CC(=O)N1CCN(C(=O)CN2C(=O)CC(C)(C)S(=O)(=O)c3ccccc32)CC1 the results were ssDAF12 agonist 0, hgDAF12 agonist -2, DAX1 inh 1, hcDAF12 agonist 0 and SMARCA2 activ 3.

Compound activity deposited in PubChem BioAssay by The Scripps Research Institute Molecular Screening Center.
